Where “and” joins values, the source holds several entries; their conditions need not be identical. Equal values may be shown once. Records with an inconclusive call do not appear. Entries that show only a call come without a potency. Calls of active or inactive are those of the source. Unless noted, the call rests on the fitted dose curve.
Legend:
[1] = target: Bile acid receptor (Homo sapiens) (UniProt Q96RI1); assay: qHTS assay for small molecule antagonists of farnesoid X receptor signaling (AID 588526)
Procedure, shortened: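 Concentration-response titrations were fitted to the Hill equation for half-maximal inhibition and maximal response, with data normalised to 50 uM chenodeoxycholic acid and DMSO control wells. Cells: FXR-UAS-bla HEK293T, dialyzed FBS.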

[2] = target: Glucocorticoid receptor (Homo sapiens) (UniProt P04150); assay: qHTS assay for small molecule agonists of glucocorticoid receptor signaling (AID 588532; active means well fitted curve in the direction sought with a large enough effect in the signal ratio, with a control signal flat; the % refers to the signal ratio); settings: HeLa MMTV-bla, beta-lactamase ratio, agonist, 18 h; stronger effect = higher value; percent of dexamethasone control, DMSO zero
Procedure, shortened: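 Titration series, up to 92 uM, applied to GRE-bla HeLa cells for 18 h at 37 C. Detection by CCF4 FRET substrate after 2 h at RT.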

[3] = target: Glucocorticoid receptor (Homo sapiens) (UniProt P04150); assay: qHTS assay for small molecule antagonists of glucocorticoid receptor signaling (AID 588533; active means well fitted inhibition curve with a large enough effect in the signal ratio, with a control signal flat, not every such curve was filed as active; the % refers to the signal ratio;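 further: cells stimulated with 2 nM dexamethasone as agonist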)
Procedure, shortened: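 Antagonist-mode qHTS: compound titrations added to GRE-bla HeLa cells, then dexamethasone 2 nM final; 18 h, 37 C. CCF4 FRET fluorescence normalized to dexamethasone and DMSO; IC50 from Hill fit.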

[4] = qHTS assay for small molecule antagonists of peroxisome proliferator-activated receptor delta signaling (AID 588535; active means well fitted inhibition curve with a large enough effect in the signal ratio, with a control signal flat, not every such curve was filed as active; the % refers to the signal ratio;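 on max response: cells co-treated with a PPAR-delta agonist as stimulator during compound exposure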); settings: HEK293T PPARd-UAS-bla, beta-lactamase FRET ratio, 18 h; 460 nm channel
Procedure, shortened: (§1)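 Inhibition of PPAR-delta response element-driven beta-lactamase expression is measured in HEK293T cells exposed to a compound titration series for 18 hrs at 37 C. Half-maximal inhibition comes from Hill equation fitting.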

[5] = target: Peroxisome proliferator-activated receptor delta (Homo sapiens) (UniProt Q03181); assay: as above
Procedure, shortened: as §1

[6] = target: Vitamin D3 receptor (Homo sapiens) (UniProt P11473); assay: qHTS assay for small molecule antagonists of vitamin D receptor signaling (AID 588541);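 further: receptor activated by calcitriol during compound treatment; series mostly up to about 77 µM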
Procedure, shortened: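 VDR-UAS-bla HEK293T cells (2000/well, 2% charcoal-stripped FBS) were treated with titrated compounds plus 1-alpha,25-dihydroxyvitamin D3 (50 nM or 3 nM final) for 16 h at 37 C. CCF4 beta-lactamase fluorescence was read; Hill fits gave IC50.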

[7] = target: Vitamin D3 receptor (Homo sapiens) (UniProt P11473); assay: qHTS assay for small molecule agonists of vitamin D receptor signaling (AID 588543)
Procedure, shortened: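 Reporter cells (HEK293T, VDR-UAS-bla) were seeded in medium with 2% charcoal-stripped serum and incubated 5 h, then compounds in concentration series were added for 16 h at 37 °C. Stimulation was scaled between DMSO basal and 50 nM 1α,25-dihydroxyvitamin D3.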

[8] = target: Peroxisome proliferator-activated receptor gamma (Homo sapiens) (UniProt P37231); assay: qHTS assay for small molecule agonists of peroxisome proliferator-activated receptor gamma signaling (AID 588536; active means well fitted curve in the direction sought with a large enough effect in the signal ratio, with a control signal flat, not every such curve was filed as active; the % refers to the signal ratio)
Procedure, shortened: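 Cells were plated and held 6–6.5 h at 37 C, then compounds were added as a titration series. After a further 16 h, CCF4 dye was loaded for 2 h at room temperature and emission at 460/530 nm recorded.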

[9] = target: Peroxisome proliferator-activated receptor gamma (Homo sapiens) (UniProt P37231); assay: qHTS assay for small molecule antagonists of peroxisome proliferator-activated receptor gamma signaling (AID 588537; active means well fitted inhibition curve with a large enough effect in the signal ratio, with a control signal flat, not every such curve was filed as active; the % refers to the signal ratio;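 further: reporter cells co-stimulated with 50 nM rosiglitazone agonist during compound treatment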)
Procedure, shortened: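 Compounds are tested as concentration series for inhibition of rosiglitazone-driven (50 nM) reporter expression in GeneBLAzer PPAR-gamma-UAS-bla HEK293 cells. After 16 h at 37 C, CCF4 substrate is added for 2 h at room temperature and blue/green fluorescence is measured.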

Peroxisome proliferator-activated receptor gamma (Homo sapiens), sequence (P37231 whole entry, looked up): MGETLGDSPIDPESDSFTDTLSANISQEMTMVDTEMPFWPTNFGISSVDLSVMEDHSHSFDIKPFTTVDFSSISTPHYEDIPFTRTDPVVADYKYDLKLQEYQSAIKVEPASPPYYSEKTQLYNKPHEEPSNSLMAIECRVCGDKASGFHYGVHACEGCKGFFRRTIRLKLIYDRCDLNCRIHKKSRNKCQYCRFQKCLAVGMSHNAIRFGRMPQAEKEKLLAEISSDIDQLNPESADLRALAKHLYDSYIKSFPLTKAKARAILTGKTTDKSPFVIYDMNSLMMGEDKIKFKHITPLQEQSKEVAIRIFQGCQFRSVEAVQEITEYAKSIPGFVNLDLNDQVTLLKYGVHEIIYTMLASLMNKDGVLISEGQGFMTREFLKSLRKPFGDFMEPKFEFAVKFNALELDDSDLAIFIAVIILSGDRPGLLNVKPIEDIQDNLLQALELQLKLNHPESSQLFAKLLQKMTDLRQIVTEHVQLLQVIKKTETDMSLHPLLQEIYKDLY
Bile acid receptor (Homo sapiens), sequence (Q96RI1 whole entry, looked up): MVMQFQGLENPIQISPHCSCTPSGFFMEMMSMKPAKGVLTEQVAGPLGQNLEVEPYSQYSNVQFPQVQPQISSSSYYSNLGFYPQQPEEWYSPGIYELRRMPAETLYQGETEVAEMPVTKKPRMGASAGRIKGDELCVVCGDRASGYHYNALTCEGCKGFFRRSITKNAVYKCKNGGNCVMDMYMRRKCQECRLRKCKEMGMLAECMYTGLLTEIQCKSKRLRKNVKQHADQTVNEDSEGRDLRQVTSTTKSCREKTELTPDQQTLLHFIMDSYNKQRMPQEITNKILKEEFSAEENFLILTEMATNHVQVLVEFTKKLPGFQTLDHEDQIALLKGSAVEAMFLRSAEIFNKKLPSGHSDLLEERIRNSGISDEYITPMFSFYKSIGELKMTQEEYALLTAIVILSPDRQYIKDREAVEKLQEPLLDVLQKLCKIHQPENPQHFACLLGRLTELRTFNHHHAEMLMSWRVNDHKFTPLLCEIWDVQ
Vitamin D3 receptor (Homo sapiens), sequence (P11473 whole entry, looked up): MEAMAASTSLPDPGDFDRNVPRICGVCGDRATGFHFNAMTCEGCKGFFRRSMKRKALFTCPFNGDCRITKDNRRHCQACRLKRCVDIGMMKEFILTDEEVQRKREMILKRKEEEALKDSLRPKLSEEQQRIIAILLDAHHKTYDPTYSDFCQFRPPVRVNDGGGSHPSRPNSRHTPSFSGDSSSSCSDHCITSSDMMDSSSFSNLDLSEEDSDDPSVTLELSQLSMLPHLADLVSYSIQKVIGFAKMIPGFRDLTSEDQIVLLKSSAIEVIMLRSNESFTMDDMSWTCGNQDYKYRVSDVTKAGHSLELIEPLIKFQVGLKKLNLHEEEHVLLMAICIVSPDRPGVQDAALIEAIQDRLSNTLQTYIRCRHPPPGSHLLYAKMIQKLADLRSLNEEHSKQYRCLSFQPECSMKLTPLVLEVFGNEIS
Peroxisome proliferator-activated receptor delta (Homo sapiens), sequence (Q03181 whole entry, looked up): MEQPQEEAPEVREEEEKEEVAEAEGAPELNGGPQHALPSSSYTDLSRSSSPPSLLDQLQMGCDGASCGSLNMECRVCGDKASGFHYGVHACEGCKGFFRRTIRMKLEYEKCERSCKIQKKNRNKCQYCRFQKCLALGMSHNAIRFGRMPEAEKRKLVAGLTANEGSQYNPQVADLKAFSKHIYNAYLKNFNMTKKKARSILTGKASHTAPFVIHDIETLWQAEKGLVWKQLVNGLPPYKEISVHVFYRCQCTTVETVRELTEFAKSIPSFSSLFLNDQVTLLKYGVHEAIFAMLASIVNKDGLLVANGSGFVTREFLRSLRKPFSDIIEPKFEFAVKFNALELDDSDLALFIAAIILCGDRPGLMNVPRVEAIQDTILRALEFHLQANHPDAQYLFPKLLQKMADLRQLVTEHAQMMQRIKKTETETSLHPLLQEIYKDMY
Glucocorticoid receptor (Homo sapiens), sequence (P04150 whole entry, looked up): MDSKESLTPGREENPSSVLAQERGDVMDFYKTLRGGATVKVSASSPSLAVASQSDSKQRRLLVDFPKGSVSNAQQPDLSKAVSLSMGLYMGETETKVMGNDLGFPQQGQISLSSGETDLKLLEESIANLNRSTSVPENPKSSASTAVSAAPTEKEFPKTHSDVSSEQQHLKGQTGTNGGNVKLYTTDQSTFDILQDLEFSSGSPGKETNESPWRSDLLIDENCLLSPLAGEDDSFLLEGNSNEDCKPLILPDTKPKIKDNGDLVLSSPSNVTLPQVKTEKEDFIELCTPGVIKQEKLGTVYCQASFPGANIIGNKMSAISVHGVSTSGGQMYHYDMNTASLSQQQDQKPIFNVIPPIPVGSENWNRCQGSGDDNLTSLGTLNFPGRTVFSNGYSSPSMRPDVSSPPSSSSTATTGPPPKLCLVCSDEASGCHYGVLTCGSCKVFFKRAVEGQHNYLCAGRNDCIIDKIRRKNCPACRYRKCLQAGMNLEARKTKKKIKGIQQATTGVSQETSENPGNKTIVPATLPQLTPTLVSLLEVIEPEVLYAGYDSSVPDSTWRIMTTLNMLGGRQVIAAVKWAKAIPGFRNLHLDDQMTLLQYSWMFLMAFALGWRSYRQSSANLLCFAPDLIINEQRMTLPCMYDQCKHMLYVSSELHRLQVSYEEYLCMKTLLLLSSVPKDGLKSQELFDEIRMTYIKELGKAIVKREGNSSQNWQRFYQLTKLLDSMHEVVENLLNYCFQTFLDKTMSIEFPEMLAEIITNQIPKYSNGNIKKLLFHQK

| SMILES | outcome [1] | activation [2] | outcome [3] | max response [4] [%] | Potency [5] | outcome [6] | outcome [7] | outcome [8] | outcome [9] |
| --- | --- | --- | --- | --- | --- | --- | --- | --- | --- |
| O=[N+]([O-])c1ccc(NCCO)c(OCCO)c1 | inactive | 5.48% (inactive) | inactive | 15.8 | inactive | inactive | inactive |  |  |
| CC(=O)OC(C)C | inactive | 0.131% (inactive) | inactive | -28.9 | inactive | inactive | inactive | inactive |  |
| CSCCC=O | inactive | -3.21% (inactive) | inactive | -13.1 | inactive | inactive | inactive | inactive |  |
| CC(N)CN (stereo not given) | inactive | -2.03% (inactive) | inactive | 4.9 | inactive | inactive | inactive | inactive |  |
| CCC1CO1 (stereo not given) | inactive | -3% (inactive) | inactive | -69.5 | inactive | inactive | inactive |  | inactive |
| O=Cc1cccc(Br)c1 | inactive | -2.28% (inactive) | inactive | 21.9 | inactive | inactive | inactive | inactive |  |
| C/C=C1\CC2C=CC1C2 (stereo not given) | inactive | 1.02% (inactive) | inactive | -0.443 | inactive | inactive |  |  | inactive |
| C=CC(=O)OCCCC | inactive | 6.23% (inactive) | inactive | -13.6 | inactive | inactive | inactive |  |  |
| CCC(C)(C)C | inactive | -3.95% (inactive) | inactive |  |  | inactive | inactive |  |  |
| CC(O)CC(C)O (stereo not given) | inactive | 0.893% (inactive) | inactive | 7.44 | inactive | inactive | inactive | inactive |  |
| Cc1ccc(C)c(N)c1 | inactive | -8.67% (inactive) | inactive | 30.9 | inactive | inactive | inactive | inactive |  |
| C=C(C)C(=O)OCCCCCCCCCC | inactive | 8.77% (inactive) | inactive |  |  | inactive | inactive |  | inactive |
| CCCCC/C=C/C=C/C=O | inactive | -3.04% (inactive) and 0.369% (inactive) | inactive | 16.5 | inactive | inactive | inactive | inactive |  |
| CN(C)CCCNCCCN | inactive | -1.86% (inactive) | inactive | -8.47 | inactive | inactive | inactive | inactive | inactive |
| Cc1cc([N+](=O)[O-])ccc1N | inactive | -2.44% (inactive) | inactive |  |  | inactive | inactive | inactive | inactive |
| O=C(O)c1ccccc1[N+](=O)[O-] | inactive | 7.49% (inactive) | inactive |  |  | inactive | inactive | inactive |  |
| CCc1ccccc1O | inactive | 4.35% (inactive) | inactive | -32.1 | inactive | inactive | inactive |  | inactive |
| O=CNc1ccccc1 | inactive | -0.553% (inactive) | inactive |  |  | inactive | inactive | inactive | inactive |
| Nc1nc2ccccc2[nH]1 | inactive | 0.673% (inactive) | inactive |  |  | inactive | inactive | inactive | inactive |
| Cc1cc(C)cc([N+](=O)[O-])c1 | inactive | -8.13% (inactive) |  | -43.4 | inactive | inactive | inactive | inactive |  |
| CC=O | inactive | -2.95% (inactive) |  | 23.9 | inactive | inactive | inactive | inactive |  |
| Nc1c(Cl)cc(Cl)cc1Cl | inactive |  | inactive | 1.78 | inactive | inactive | inactive | inactive | inactive |
| CCCCC(CC)CO (stereo not given) | inactive | -4.31% (inactive) |  | -4.39 | inactive | inactive | inactive |  |  |
| CCCCCCCCCCCCC1CO1 (stereo not given) | inactive |  | inactive | -13.1 | inactive |  |  | inactive | inactive |
| C1CCOC1 | inactive | 0.528% (inactive) |  |  |  | inactive | inactive | inactive |  |
| Cc1cc(C)c(N)cc1C | inactive | 5.44% (inactive) |  | 2.74 | inactive | inactive | inactive | inactive |  |
| Cc1ccc(C)o1 | inactive |  | inactive | -8.16 | inactive | inactive | inactive | inactive |  |
| O=C(Cl)c1cccc([N+](=O)[O-])c1 | inactive | 3.39% (inactive) |  | 33.5 | inactive | inactive | inactive | inactive |  |
